Reference: PubChem BioAssay AID686978 (National Center for Advancing Translational Sciences (NCATS), 2013)
About 64,000 (15%) of roughly 420,000 compounds were called active. Another 27% or so got no clear call; they are omitted. A selection follows. Unmarked numbers belong to inactive results. The call rests on the fitted dose curve; in most records, active means well fitted inhibition curve with a large enough effect; inconclusive means small, poorly fitted or top-dose-only effect; inactive means flat fitted curve, though single readings scatter.

Assay: qHTS for Inhibitors of human tyrosyl-DNA phosphodiesterase 1 (TDP1): qHTS in cells in absence of CPT; further: nearly all actives have a fitted effect of over 55% in size
Conditions: DT40 Tdp1-/- hTDP1 cells, no CPT, ATP luminescence, 48 h; activity change, negative = growth inhibition: at 46.2 µM (top of the series)
Outline: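 Stably hTDP1-transfected Tdp1-null chicken DT40 cells were treated with library compounds minus camptothecin and grown for at least 48 hr at 37 °C, after which cellular ATP was quantified by luminescence.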
On the % scale 0 is the no-effect control and ±100 the full control effect; potency means the concentration at half of the fitted maximal effect.

| SMILES | activity change, negative = growth inhibition | Potency |
| --- | --- | --- |
| CC1CCCCC1NC(=O)CCS(=O)(=O)c1cccc2nonc12 (stereo unspecified) | -13.7% |  |
| COc1ccc(Br)cc1C1CC(=O)Nc2c1c(C)nn2-c1nc(C)cc(C)n1 (stereo unspecified) |  | 18.4 µM (active) |
| Cc1nc2ccc(S(=O)(=O)NCC(=O)NCCN3CCCCC3C)cc2s1 (stereo unspecified) | -8.89% |  |
| COc1ccc(Cn2cc(CN3CCS(=O)(=O)N(Cc4ccc(-c5cccc(Cl)c5)cc4)C(C)C3=O)nn2)cc1 (stereo unspecified) |  | 25.9 µM (active) |
| Cc1ccc(NC(=O)c2sccc2C)cc1[N+](=O)[O-] | -19.1% |  |
| CCCCn1c(SCC(=O)N2CCOCC2)nc2c1c(=O)n(C)c(=O)n2C | -17.5% |  |
| COc1ccc(NC(=O)CN(C)C(=O)CC2CCCCC2)cc1 | 2.34% |  |
| c1ccc(-c2cn3c(n2)CCc2ccc4cccnc4c2-3)cc1 |  | 16.4 µM (active) |
| CC(=O)Nc1c2c(nn1-c1ccc(C)cc1C)CS(=O)C2 (stereo unspecified) | -7.3% |  |
| S=c1[nH]nc(-c2cccnc2)n1/N=C/C(Cl)=C\c1ccccc1 |  | 23.1 µM (active) |
| CCc1nnc(NC(=O)c2cc(S(=O)(=O)N3CCN(CC)CC3)ccc2Cl)s1 | 13.7% |  |
| COc1ccc(S(=O)(=O)Nc2ccccc2C(=O)N2CCCC2)cc1C | -15.9% |  |
| CCOC(=O)C1C(=O)NC(N2CCN(c3ccccc3)CC2)=NC1c1ccco1 (stereo unspecified) | -19.7% |  |
| O=C1NCCn2nc3ccccc3c21 | 0.602% |  |
| CC1=C(C(=O)Nc2cc(C)ccn2)C(c2cnn(C)c2)C2=C(CC(c3ccccc3)CC2=O)N1 (stereo unspecified) | -9.41% |  |
| CCOc1cc(/C=N/NC(=O)c2ccncc2)cc(Br)c1O | 1.15% |  |
| Cc1ccccc1/C=C\c1nc(O)c([N+](=O)[O-])c(=O)[nH]1 | 1.57% |  |
| O=C(Cc1ccccc1)Nc1ccc(C(=O)Nc2ccccc2C(=O)O)cc1 | 8.32% |  |
| Cc1cc(Br)ccc1SCC(=O)OCC(=O)NCc1ccc2c(c1)OCO2 | 6.68% |  |
| O=C(/C=C/c1c(F)cccc1Cl)Nc1nn[nH]n1 | 1.45% |  |
| COc1ccc(NC(=O)C2Cc3c(-c4ccc5c(c4)OCO5)ccnc3O2)cn1 (stereo unspecified) |  | 4.61 µM (active) |
| C/C(=N\NC(=O)OC(C)(C)C)c1ccc[nH]1 | -16.5% |  |

| SMILES | activity change, negative = growth inhibition | Potency |
| --- | --- | --- |
| CC(=O)Nc1ccccc1OC(=O)N1CCOCC1 | 3.24% |  |
| O=C(C(Cl)Cl)N1CCN(c2ccccn2)CC1 | -8.55% |  |
| O=P(c1cccs1)(c1cccs1)c1cccs1 | -0.74% |  |
| CC1=C(C(N)=O)C(c2ccc(F)cc2)n2nc(CCCO)nc2N1 (stereo unspecified) | 4.07% |  |
| O=C(CCCn1c(=O)c2sccc2n(CC(=O)NCC2CCCO2)c1=O)NCc1ccco1 (stereo unspecified) | -2.99% |  |
| O=C(OCc1ccccc1F)c1ccc2c(c1)OCCO2 | -21% |  |
| CN(CC(=O)Nc1ccccc1[N+](=O)[O-])Cc1ccc(Br)cc1 | -15.4% |  |
| COc1ccc(C2CC(=O)Oc3ccc(C(C)(C)C)cc32)cc1 (stereo unspecified) | 4.46% |  |
| Cn1c(SCC(=O)N2CCOCC2)nnc1-c1ccc2ncccc2c1 | -28.6% |  |
| CCC(=O)Nc1ccc(C(=O)Nc2cc(C)on2)cc1 | 2.69% |  |
| CCOC(=O)C1CCCN(S(=O)(=O)c2ccc3c(c2)C(C)(C)C(=O)N3C)C1 (stereo unspecified) | -17.4% |  |
| CCOc1ccc(S(=O)(=O)N2CCCCCC2)c2ccccc12 | -29.8% |  |
| O=C(CCl)Nc1ccc(Sc2ccc(NC(=O)CCl)cc2)cc1 |  | 5.17 µM (active) |
| COc1ccc(CC(=O)N[C@@H]2c3cc(OC)c(OC)cc3C[C@H]2OCc2ccccc2)cc1 | -9.63% |  |
| CCOC(=O)N1CCN(C(=O)c2ccccc2SCC(=O)NCC2CCCCC2)CC1 | -22.5% |  |
| O=C(c1c(F)cccc1F)N1CCN(c2ncc(Br)cn2)CC1 | -26.9% |  |
| CCCCCC(=O)N1C[C@H](O)[C@@H](n2cc(COC(=O)c3ccccc3)nn2)C[C@@H]1c1ccc(C)cc1 |  | 0.82 µM (active) |
| Cc1ccc(C(=O)NNC(=O)OC(C)(C)C)c(Cl)c1 | -5.16% |  |
| O=C(COC(=O)c1ccccc1SCC(=O)NC1CCCCC1)NC1CCCCC1 | -14.5% |  |
| CCC(C)[C@H](NC(=O)N1CCn2c1nc1ccccc12)C(=O)NCc1ccc(OC)cc1 (stereo partly specified) |  | 16.4 µM (active) |
| COc1ccc(/C=N/Nc2ccccc2C(=O)O)cc1 | -0.965% |  |
| Cc1cc(F)ccc1NC1(c2ccccc2)C(=O)c2ccccc2C1=O | -0.108% |  |

| SMILES | activity change, negative = growth inhibition | Potency |
| --- | --- | --- |
| CCCNC(=O)c1cc(C2CCCCN2S(=O)(=O)c2ccc(C#N)cc2)on1 (stereo unspecified) |  | inactive |
| COc1ccc(C2=NO[C@@H]3C(=O)N(Cc4ccccc4)C(=O)[C@H]23)cc1OC | 0.579% |  |
| CCc1c(C)sc(NC(=O)/C=C/c2ccc3c(c2)OCO3)c1C(=O)OC | -0.669% |  |
| Cn1nc(-c2ccccc2)c(CO)c1Sc1ccccc1 | -21.6% |  |
| CC(O)c1nc2c(c(=O)n(C)c(=O)n2C)n1C (stereo unspecified) | 1.38% |  |
| CN(CC(=O)NC1CCCC1)S(=O)(=O)c1cnc[nH]1 | 11.5% |  |
| O=c1c2c3c(sc2n(CCN2CCCC2)c(=O)n1Cc1ccccc1)CCCCC3 |  | 11.6 µM (active) |
| Cc1ccc(NN=Nc2nc3c([nH]2)c(=O)n(C)c(=O)n3C)cc1 | -24.2% |  |
| COc1ccc(CNS(=O)(=O)c2cc(-c3cc(C)no3)ccc2C(C)C)cc1 |  | 0.731 µM (active) |
| CCCc1nc(N2CCN(C)CC2)c2sc(=S)n(-c3ccccc3)c2n1 |  | 16.4 µM (active) |
| CCOC(=O)c1c(C)oc2ccc(N(C(=O)c3ccncc3)S(=O)(=O)c3ccc(CC)cc3)cc12 |  | 2.91 µM (active) |
| COc1ccc(NS(=O)(=O)c2ccc(NC(C)=O)cc2)cc1OC |  | 6.51 µM (active) |
| N#Cc1c2c(c(-c3ccccc3)[nH]c1=O)CCCC2 | -23.7% |  |
| O=S(=O)(NN=C1CCCCCCC1)c1ccc(Br)cc1 | -1.76% |  |
| CCOc1ccc(NC(=O)CN(C)C(=O)c2c(C)noc2C)cc1OCC | -7.57% |  |
| CCc1ccc([C@@H]2CC(=O)[C@@H]3CN(S(=O)(=O)c4ccc(C)cc4)[C@H](c4ccc(Cl)cc4)C[C@@H]3N2S(=O)(=O)c2ccc(C)cc2)cc1 | 8.29% |  |
| Cc1ccccc1S(=O)(=O)N1[C@@H](c2cccc(Cl)c2)C(C(=O)O)=CC[C@H]1c1ccc(Cl)cc1 | -5.82% |  |
| Cc1nnc2n1N=C(c1ccc3c(c1)NC(=O)CO3)CS2 | 5.1% |  |
| C=C(C)CSc1nnc(-c2ccc(C)cc2)n1N | -3.9% |  |
| CCN(CC(=O)Nc1ccc(NC(C)=O)cc1)C(=O)C1CC(=O)N(Cc2ccc(C)cc2)C1 (stereo unspecified) | -11.4% |  |
| CCOc1ccc(NC(=O)CSc2ncnc3c2sc2ccccc23)cc1 | -6.84% |  |
| CCCOc1cccc(C(=O)NCCCNC(=O)c2cccnc2)c1 | 12.2% |  |
